Unmarked numbers belong to inactive results.
Compound: C#CCNC(=O)CCSSCCC(=O)NCCc1ccc(C=O)c(C=O)c1
Test: lysine labeling ratio R10:1 (500 µM / 50 µM probe), SILAC-ABPP in living cells; higher = lower intrinsic lysine reactivity toward the probe, active = 2 or less
Details: HeLa; probe concentrations 500 vs 50 µM
Outline: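 Forward and reverse SILAC label swaps were used with living light and heavy HeLa cells in PBS at room temperature, which were given an alkyne-tagged, disulfide-linked lysine probe at 50 µM or 500 µM. R is the per-lysine filtered median high-probe/low-probe MS1 peptide ratio, with the median then taken across both swap directions. Values are limited to 20.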

UniProt Q96F81, sequence (Q96F81 whole entry): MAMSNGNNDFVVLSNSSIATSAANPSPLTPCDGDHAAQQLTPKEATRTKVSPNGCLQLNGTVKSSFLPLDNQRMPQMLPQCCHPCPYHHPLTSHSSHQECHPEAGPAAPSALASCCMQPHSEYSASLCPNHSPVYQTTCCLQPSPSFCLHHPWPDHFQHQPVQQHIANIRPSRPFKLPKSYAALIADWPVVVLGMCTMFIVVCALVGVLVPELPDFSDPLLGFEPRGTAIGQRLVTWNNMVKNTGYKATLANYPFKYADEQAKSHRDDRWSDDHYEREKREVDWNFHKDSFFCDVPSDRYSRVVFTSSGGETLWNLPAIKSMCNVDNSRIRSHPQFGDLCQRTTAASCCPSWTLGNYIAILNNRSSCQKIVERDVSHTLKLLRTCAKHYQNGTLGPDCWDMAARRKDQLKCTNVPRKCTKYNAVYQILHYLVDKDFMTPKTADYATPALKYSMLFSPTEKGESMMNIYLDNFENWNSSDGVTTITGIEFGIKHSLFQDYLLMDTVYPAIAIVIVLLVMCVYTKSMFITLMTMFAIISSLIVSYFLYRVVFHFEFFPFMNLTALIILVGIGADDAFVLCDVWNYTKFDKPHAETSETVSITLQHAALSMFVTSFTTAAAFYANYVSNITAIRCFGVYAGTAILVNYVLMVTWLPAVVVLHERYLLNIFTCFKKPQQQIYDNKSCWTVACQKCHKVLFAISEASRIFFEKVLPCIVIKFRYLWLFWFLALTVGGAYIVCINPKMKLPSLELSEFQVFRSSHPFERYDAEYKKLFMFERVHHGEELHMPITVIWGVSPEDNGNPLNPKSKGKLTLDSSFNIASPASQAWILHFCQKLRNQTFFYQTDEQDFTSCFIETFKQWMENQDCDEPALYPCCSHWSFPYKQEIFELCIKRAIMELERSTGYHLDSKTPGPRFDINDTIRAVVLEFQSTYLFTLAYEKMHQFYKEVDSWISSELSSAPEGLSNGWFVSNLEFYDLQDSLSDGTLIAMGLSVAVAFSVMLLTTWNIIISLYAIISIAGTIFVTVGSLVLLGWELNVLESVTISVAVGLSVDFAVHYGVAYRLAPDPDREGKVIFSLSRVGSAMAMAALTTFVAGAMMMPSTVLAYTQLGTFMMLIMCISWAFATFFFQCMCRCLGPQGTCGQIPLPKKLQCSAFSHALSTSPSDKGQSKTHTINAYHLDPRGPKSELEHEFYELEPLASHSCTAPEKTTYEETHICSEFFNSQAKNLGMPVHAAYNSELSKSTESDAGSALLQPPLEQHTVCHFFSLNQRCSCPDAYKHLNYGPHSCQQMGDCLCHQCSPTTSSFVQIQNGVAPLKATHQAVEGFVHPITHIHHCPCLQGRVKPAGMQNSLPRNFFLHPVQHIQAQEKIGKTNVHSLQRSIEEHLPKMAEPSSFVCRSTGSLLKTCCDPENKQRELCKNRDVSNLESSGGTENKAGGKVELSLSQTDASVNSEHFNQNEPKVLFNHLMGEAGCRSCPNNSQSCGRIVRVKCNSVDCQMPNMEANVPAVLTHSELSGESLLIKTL
UniProt P06756, sequence (P06756 whole entry): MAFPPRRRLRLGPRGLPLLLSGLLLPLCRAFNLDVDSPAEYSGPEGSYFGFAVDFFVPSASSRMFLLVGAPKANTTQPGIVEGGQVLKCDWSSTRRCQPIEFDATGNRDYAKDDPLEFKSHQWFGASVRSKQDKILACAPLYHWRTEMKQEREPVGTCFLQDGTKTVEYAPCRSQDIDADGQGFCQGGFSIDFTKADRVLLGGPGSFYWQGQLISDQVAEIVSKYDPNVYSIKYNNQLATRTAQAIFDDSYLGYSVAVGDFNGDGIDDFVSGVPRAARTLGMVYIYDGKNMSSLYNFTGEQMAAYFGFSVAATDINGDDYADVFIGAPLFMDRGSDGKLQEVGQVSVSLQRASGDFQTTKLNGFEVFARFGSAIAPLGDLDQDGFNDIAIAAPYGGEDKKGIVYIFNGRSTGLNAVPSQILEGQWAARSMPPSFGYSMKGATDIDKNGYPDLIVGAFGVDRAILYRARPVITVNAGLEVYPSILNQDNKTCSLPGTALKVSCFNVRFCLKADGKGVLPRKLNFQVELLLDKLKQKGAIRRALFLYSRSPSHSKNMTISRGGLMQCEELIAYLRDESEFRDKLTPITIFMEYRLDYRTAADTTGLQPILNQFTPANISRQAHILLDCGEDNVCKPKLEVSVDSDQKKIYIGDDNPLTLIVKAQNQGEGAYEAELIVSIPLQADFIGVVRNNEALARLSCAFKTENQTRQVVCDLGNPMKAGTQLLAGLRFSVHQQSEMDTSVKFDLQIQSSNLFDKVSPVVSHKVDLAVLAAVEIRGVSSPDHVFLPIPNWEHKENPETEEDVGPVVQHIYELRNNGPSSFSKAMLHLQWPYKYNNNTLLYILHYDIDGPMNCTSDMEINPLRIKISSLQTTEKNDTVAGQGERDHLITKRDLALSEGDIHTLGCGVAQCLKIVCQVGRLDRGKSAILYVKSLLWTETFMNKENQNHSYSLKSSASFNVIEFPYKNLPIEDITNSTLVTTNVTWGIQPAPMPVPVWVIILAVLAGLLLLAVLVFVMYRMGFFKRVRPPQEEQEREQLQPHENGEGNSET
UniProt P43121, sequence (P43121 whole entry): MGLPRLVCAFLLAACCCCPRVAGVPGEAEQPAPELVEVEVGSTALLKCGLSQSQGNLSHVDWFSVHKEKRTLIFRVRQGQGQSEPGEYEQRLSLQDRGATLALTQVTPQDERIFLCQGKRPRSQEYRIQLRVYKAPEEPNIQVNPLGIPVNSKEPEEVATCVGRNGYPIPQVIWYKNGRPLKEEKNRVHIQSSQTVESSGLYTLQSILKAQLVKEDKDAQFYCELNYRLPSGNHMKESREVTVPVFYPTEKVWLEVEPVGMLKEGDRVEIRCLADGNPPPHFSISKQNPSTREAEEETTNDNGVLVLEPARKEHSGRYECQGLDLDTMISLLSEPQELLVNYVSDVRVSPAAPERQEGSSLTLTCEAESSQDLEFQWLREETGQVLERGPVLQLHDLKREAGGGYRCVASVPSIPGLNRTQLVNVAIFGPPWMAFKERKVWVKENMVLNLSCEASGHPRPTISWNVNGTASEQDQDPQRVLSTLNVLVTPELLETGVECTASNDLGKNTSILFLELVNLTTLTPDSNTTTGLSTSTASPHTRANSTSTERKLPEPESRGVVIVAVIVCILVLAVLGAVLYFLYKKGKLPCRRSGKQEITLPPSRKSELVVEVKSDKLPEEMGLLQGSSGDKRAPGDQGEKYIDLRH
UniProt P26038, sequence (P26038 whole entry): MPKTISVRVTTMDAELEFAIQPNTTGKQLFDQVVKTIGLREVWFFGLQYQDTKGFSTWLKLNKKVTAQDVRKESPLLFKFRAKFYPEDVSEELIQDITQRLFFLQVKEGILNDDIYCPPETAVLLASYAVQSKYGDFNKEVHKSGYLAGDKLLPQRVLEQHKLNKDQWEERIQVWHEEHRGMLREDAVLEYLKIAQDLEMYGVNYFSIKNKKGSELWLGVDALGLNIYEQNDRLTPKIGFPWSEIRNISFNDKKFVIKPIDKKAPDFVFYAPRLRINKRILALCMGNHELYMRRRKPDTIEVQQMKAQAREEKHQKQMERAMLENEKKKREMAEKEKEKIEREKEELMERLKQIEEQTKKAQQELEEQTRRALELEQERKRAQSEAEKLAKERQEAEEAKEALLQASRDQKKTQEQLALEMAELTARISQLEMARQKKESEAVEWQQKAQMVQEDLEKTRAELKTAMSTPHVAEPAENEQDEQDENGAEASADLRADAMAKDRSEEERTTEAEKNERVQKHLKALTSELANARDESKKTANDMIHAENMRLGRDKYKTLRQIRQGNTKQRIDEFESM
UniProt P26006, sequence (P26006 whole entry): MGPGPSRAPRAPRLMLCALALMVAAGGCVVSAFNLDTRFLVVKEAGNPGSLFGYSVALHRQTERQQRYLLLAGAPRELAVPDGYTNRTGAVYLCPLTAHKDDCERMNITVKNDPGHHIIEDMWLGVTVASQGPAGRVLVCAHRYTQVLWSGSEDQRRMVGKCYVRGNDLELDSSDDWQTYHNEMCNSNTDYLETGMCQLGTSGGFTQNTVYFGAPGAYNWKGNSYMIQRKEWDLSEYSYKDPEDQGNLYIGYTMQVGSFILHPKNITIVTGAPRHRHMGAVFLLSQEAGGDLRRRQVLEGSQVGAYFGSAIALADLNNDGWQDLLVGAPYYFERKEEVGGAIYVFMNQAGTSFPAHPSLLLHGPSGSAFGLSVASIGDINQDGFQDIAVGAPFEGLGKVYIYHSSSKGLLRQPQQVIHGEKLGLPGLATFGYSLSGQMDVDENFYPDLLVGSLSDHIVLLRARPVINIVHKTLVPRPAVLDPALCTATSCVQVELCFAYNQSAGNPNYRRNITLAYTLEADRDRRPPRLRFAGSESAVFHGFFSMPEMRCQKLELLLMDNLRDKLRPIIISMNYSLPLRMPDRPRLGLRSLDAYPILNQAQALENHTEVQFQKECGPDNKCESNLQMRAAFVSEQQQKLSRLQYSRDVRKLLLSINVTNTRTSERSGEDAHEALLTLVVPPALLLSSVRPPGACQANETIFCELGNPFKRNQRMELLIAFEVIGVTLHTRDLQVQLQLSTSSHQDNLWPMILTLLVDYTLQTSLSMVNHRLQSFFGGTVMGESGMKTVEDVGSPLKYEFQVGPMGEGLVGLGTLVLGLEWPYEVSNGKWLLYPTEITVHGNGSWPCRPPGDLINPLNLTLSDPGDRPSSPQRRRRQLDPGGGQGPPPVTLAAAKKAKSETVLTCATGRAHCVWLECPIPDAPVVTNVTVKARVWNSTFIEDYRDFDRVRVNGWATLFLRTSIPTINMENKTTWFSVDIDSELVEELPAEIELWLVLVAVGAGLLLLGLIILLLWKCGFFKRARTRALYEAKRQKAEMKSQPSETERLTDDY

Target	lysine labeling ratio R10:1
ITGA3 (lysine site: K897) (UniProt P26006)	1.68 (active)
ITGAV (lysine site: K134) (UniProt P06756)	2.96
MCAM (lysine site: K236) (UniProt P43121)	6.1
DISP1 (lysine site: K908) (UniProt Q96F81)	3.35
UniProt P62829 (lysine site: K13)	5.2
MSN (lysine site: K313) (UniProt P26038)	5.6
